Laboratory results from PMC5540273 (PLoS ONE, 2017).

Key:
Details in all cases: concentration: 1 μM, replicates: in singlicate; n = 1
[1] = system: RPS6KA5(Kin.Dom.2-C-terminal)
[2] = system: T1, RSK1(Kin.Dom.1-N-terminal)
T1 construct: gene RPS6KA1

[3] = system: T2, RSK1(Kin.Dom.2-C-terminal)
T2 construct: gene RPS6KA1

[4] = system: T3, RSK2(Kin.Dom.1-N-terminal)
T3 construct: gene RPS6KA3

[5] = system: T4, RSK2(Kin.Dom.2-C-terminal)
T4 construct: gene RPS6KA3

[6] = system: T5, RSK3(Kin.Dom.1-N-terminal)
T5 construct: gene RPS6KA2

[7] = system: T6, RSK3(Kin.Dom.2-C-terminal)
T6 construct: gene RPS6KA2

[8] = system: T7, RSK4(Kin.Dom.1-N-terminal)
T7 construct: gene RPS6KA6

[9] = system: T8, RSK4(Kin.Dom.2-C-terminal)
T8 construct: gene RPS6KA6

S6K1 = system: S6K1
SBK1 = system: SBK1
SGK2 = system: SGK2
SGK3 = system: SGK3
SGK = system: SGK
SIK2 = system: SIK2
SIK = system: SIK
SLK = system: SLK
SNARK = system: T9, SNARK
T9 construct: gene NUAK2

SNRK = system: SNRK
SRC = system: SRC
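Note: KINOMEscan kinase panel screen.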

SMILES | %Inh [1] [%] | %Inh [2] [%] | %Inh [3] [%] | %Inh [4] [%] | %Inh [5] [%] | %Inh [6] [%] | %Inh [7] [%] | %Inh [8] [%] | %Inh [9] [%] | %Inh (S6K1) [%] | %Inh (SBK1) [%] | %Inh (SGK2) [%] | %Inh (SGK3) [%] | %Inh (SGK) [%] | %Inh (SIK2) [%] | %Inh (SIK) [%] | %Inh (SLK) [%] | %Inh (SNARK) [%] | %Inh (SNRK) [%] | %Inh (SRC) [%]
Cl.O=S(=O)(c1cccc(F)c1)c1ccc(Nc2ncnc3cc(Br)sc23)cc1Cl [GSK306886] | 4 | 17 | 17 | 0 | 0 | 0 | 31 | 0 | 14 | 0 | 0 | 0 | 6 | 0 | 0 | 0 | 8 | 14 | 0 | 0
Nc1nc(-c2ccccn2)c(-c2ccnc3ccccc23)s1 [GW548057] | 33 | 5 | 39 | 0 | 9 | 0 | 1 | 0 | 76 | 0 | 0 | 0 | 6 | 0 | 0 | 0 | 7 | 0 | 0 | 12
Cl.Cn1ccc(-c2cccc(Nc3ccnc4cc(-c5nccs5)ccc34)c2)n1 [GW525701] | 39 | 0 | 0 | 8 | 21 | 2 | 13 | 0 | 7 | 0 | 0 | 0 | 14 | 0 | 0 | 0 | 42 | 0 | 0 | 0
CSc1nn2c(=O)cc(N3CCOCC3)nc2n1Cc1cccc(Cl)c1Cl [GSK2347225] | 8 | 18 | 15 | 0 | 0 | 10 | 0 | 0 | 9 | 0 | 6 | 8 | 1 | 0 | 72 | 13 | 18 | 8 | 0 | 26
Cc1cc(N2CCC(NS(=O)(=O)c3ccc(F)cc3)CC2)nc(Nc2cccc(C#N)c2)n1.O=C(O)C(F)(F)F [GSK1653537] | 0 | 7 | 0 | 3 | 20 | 18 | 0 | 62 | 10 | 0 | 0 | 0 | 0 | 0 | 0 | 0 | 13 | 0 | 0 | 5
CN1CCC(n2cnc(-c3ccc(F)cc3)c2-c2ccnc(NC3CCNCC3)n2)CC1 [SB-229482] | 0 | 17 | 23 | 9 | 43 | 18 | 30 | 0 | 51 | 25 | 0 | 87 | 0 | 0 | 0 | 12 | 0 | 0 | 1 | 0
Cn1ccc2ncnc(Nc3ccc(Oc4cccc(Cl)c4)c(Cl)c3)c21 | 11 | 13 | 0 | 20 | 0 | 19 | 10 | 29 | 14 | 0 | 15 | 11 | 10 | 0 | 0 | 37 | 33 | 13 | 0 | 12
CS(=O)(=O)CCNCc1ccc(-c2ccc3ncnc(Nc4ccc(OCc5ccccc5)c(Cl)c4)c3c2)o1.Cl [GW574783] | 0 | 0 | 0 | 4 | 29 | 17 | 6 | 6 | 8 | 0 | 3 | 0 | 0 | 11 | 0 | 0 | 25 | 0 | 0 | 2
Cn1cc(-c2ccc3c(c2)CCN3C(=O)Cc2cccc(C(F)(F)F)c2)c2c(N)ncnc21 [GSK2606414] | 0 | 0 | 2 | 18 | 0 | 0 | 0 | 0 | 12 | 4 | 9 | 1 | 21 | 19 | 0 | 0 | 14 | 14 | 1 | 5
CN1c2ccc(-c3ccc(C(=O)NCCO)cc3)cc2-c2[nH]ncc2S1(=O)=O | 14 | 0 | 26 | 12 | 41 | 0 | 35 | 3 | 27 | 33 | 0 | 23 | 0 | 10 | 16 | 16 | 25 | 0 | 0 | 46
